# Measles CPE: protection of cells from measles virus. Measles virus-infected cells, CPE protection, absorbance. hit rate 1.5% among 140,000. AID 841. protection (pct of control), % at 4 µM; in the data active means protection mostly above about 24%, no sharp cut-off; inactive means mostly below about 26%
# CYP2C9 inhib: human CYP2C9 inhibition; hit rate 20% among 96,000; CYP2C9 Supersomes, luciferin-H conversion, luminescence; inhibition, % at 5 µM;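 active means blocking of liver enzyme CYP2C9 beyond about 50% at 5 µM, limit read from the data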
# CYP2C19 inhib: human CYP2C19 inhibition | AID 778 | hit rate 21% among 96,000 | CYP2C19 Supersomes, luciferin-H EGE luminescence, 30 min | inhibition, % at 5 µM | P33261;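 active means CYP2C19 inhibition above a set limit at 5 µM in the primary screen, cut at about 50% in these data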
# Target sequence (P33261 whole entry, looked up): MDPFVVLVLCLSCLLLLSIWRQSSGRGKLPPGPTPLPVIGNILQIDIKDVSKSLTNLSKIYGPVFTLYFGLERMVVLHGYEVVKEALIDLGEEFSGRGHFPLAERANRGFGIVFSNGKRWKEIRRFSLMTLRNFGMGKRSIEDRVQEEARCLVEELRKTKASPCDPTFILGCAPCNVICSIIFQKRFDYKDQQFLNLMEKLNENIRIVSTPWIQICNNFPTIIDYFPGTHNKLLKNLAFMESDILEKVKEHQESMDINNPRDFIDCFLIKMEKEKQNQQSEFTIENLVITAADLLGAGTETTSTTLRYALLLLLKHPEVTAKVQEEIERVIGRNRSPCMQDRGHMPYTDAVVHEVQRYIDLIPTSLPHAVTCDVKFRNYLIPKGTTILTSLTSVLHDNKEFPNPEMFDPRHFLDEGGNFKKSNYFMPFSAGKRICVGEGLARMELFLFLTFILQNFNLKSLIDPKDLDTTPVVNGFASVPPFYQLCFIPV
# CYP2C9 activ: activators of human CYP2C9; P11712; activation factor at 5 µM; recombinant CYP2C9, luciferin-H conversion, luminescence; hits give high values; factor 1 = untreated enzyme, 0 = blocked; hit rate 1.4% among 96,000;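 active means activation factor of 2 or more for CYP2C9 at a 5 µM dose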
# CYP2C19 activ: cytochrome P450 2C19 (human) activation. P33261. recombinant CYP2C19, luciferin-H EGE luminescence; hits give high values; 0 = fully inhibited enzyme, 1 = untreated enzyme. activation factor at 5 µM. 96,000 tested, under 10 active. AID 1025;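 active means activation factor of at least 2 at 5 µM in the primary screen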
# Hits are given with their value; n = inactive; x = no result shown. This is a sample that favours compounds with a hit; in the whole collection about 22% have one here.
SMILES,Measles CPE,CYP2C9 inhib,CYP2C19 inhib,CYP2C9 activ,CYP2C19 activ
COc1cccc(-n2cnc3sc(C)c(C)c3c2=O)c1,n,x,x,x,x
COc1ccc(-n2c(SCC(=O)Nc3nccs3)nc3c(c2=O)SCC3)cc1,n,n,n,n,n
CC(C)NC(=O)c1ccccc1N(Cc1ccccc1)S(C)(=O)=O,n,n,n,n,n
Cc1ccccc1NC(=O)Cn1c(C)nc2ccc(NC(=O)C3CC3)cc2c1=O,n,n,n,n,n
CCOc1ccc(NC(=S)Nc2ccc(C)c([N+](=O)[O-])c2)cc1,n,n,n,n,n
CCC1S/C(=N/N=C/c2ccco2)N(c2ccc(F)cc2)C1=O (stereo not drawn),n,x,x,x,x
CC(C)Oc1cccc(C(=O)Nc2ccccc2N2CCOCC2)c1,n,58.7,n,n,n
O=C(c1cc(-c2ccco2)on1)N1CCc2ccccc2C1,69,n,n,n,n
COC(=O)CSc1cc(SCC(=O)OC)c(C#N)c(SCC(=O)OC)c1,n,51.5,n,n,n
COC(=O)c1ccc(OCC2c3cc(OC)c(OC)cc3CCN2C(=O)C2CC2)cc1 (stereo not drawn),n,n,70.8,n,n
Clc1ccc(Cc2nnc(-c3ccccc3Br)o2)cc1,n,x,x,x,x
CCOC(=O)c1cn(-c2ccc([N+](=O)[O-])cc2)c2cc(Cl)c([N+](=O)[O-])cc2c1=O,n,x,x,x,x
O=C(Nc1ccc2c(c1)Cc1ccccc1-2)c1ccc(Br)o1,n,x,x,x,x
Cc1ccc(NC(=O)COC(=O)Cc2ccsc2)cc1S(=O)(=O)N1CCOCC1,n,x,x,x,x
Fc1cccc(Cl)c1Cn1nnc(-c2ccc3c(c2)OCO3)n1,n,n,n,n,n
C=CCn1c(SCC(=O)c2cc(C)n(CCOC)c2C)nc2sc(C)c(C)c2c1=O,41.7,n,n,n,n
O=C(C1CCCO1)N1CCN(S(=O)(=O)c2cccc3nsnc23)CC1 (stereo not drawn),n,n,n,n,n
O/N=C(/CCc1ccccc1)C1(O)CCCCC1,n,59.4,80.9,n,n
Cc1nc(-c2cccc(NS(C)(=O)=O)c2)cs1,n,n,n,n,n
N#Cc1cc2sc3nc4ccccc4n3c2cc1C#N,n,n,n,n,n
O=S(=O)(N1CCCCC1)N1CCN(CC(O)COc2ccc3cc(Br)ccc3c2)CC1 (stereo not drawn),n,n,n,n,n
Cc1cc(S(=O)(=O)N2CCN=C2c2ccccc2)ccc1F,n,65,95,n,n
Cc1ccc2nc(NC(=O)CSCc3ccccc3)sc2c1,n,n,n,n,n
CC(=O)NC(CCS(C)(=O)=O)C(=O)Nc1nccs1 (stereo not drawn),n,n,n,n,n
O=S(=O)(c1ccc(S(=O)(=O)N(Cc2cccs2)CC2CCCO2)cc1)N1CCCCC1 (stereo not drawn),n,83,73,n,n
SMILES,Measles CPE,CYP2C9 inhib,CYP2C19 inhib,CYP2C9 activ,CYP2C19 activ
CCOC(=O)C(C)S(=O)(=O)c1ccc(C(F)(F)F)cn1 (stereo not drawn),n,n,53.8,n,n
CCOc1ccc2[nH]c(=O)c(CN(Cc3cccs3)Cc3nnnn3C(C)(C)C)cc2c1,n,n,n,n,n
Cc1cc2cc(C)c3nnc(SCC(=O)N4CCCc5ccccc54)n3c2cc1C,n,n,n,n,n
CCCc1cc(-c2n[nH]c(C(=O)OCC)c2-c2cscn2)c(O)cc1O,n,66.7,55.6,n,n
O=C(CC1NC(=O)NC1=O)Nc1ccccc1 (stereo not drawn),n,68.5,n,n,n
COc1cc(/C=N/Nc2nc3ccccc3o2)cc(OC)c1O,n,n,n,n,n
COCc1cc(Sc2cccc(Cl)c2Cl)nc(-c2ccccc2)n1,n,n,n,n,n
O=C(O)c1ccc(NC2=C(N3CCOCC3)C(=O)c3ccccc3C2=O)cc1,n,x,x,x,x
CN(C)CC1CCCCC1OC(=O)c1ccc(Cl)cc1 (stereo not drawn),n,x,x,x,x
Cc1cc(C)nc(SCC(=O)N/N=C/c2cccc([N+](=O)[O-])c2)n1,48.7,x,x,x,x
CCOc1ccc(S(=O)(=O)Nc2ccccc2C(=O)NCc2ccco2)cc1,n,70,100,n,n
COc1ccc(-c2nnc(COc3ccc4ccccc4c3)o2)cc1OC,n,n,n,n,n
CCCc1cc(C(=O)Nc2nccs2)cs1,n,52,n,n,n
Cc1ccc(S(=O)(=O)Cn2nnnc2C(c2ccccc2)N2CCN(c3ncccn3)CC2)cc1 (stereo not drawn),n,93.5,98.0,n,n
Cc1ccc(C(=O)Nc2cccc([N+](=O)[O-])c2)cc1S(=O)(=O)Nc1ccc(NC(=O)c2ccccc2)cc1,n,x,x,x,x
CC(C)CNC(=O)CSc1nc(-c2cccs2)cc(C(F)(F)F)n1,n,x,x,x,x
O=C(c1cc(-c2cccnc2)nc2ccccc12)N1CCCc2ccccc21,n,x,x,x,x
CCOC(=O)C1CCCN(c2c(Nc3cccc(C)c3)c(=O)c2=O)C1 (stereo not drawn),n,52,n,n,n
Cc1ccc(S(=O)(=O)Cc2ccc(C(=O)OCc3ccccc3)cc2)cc1,18.4,n,n,n,n
COc1cccc(C2(O)CCN(C(=O)Cc3cccnc3)CC2)c1,n,n,73,n,n
Cc1c(N2C(=O)CS/C2=N\N=C\c2ccccc2O)c(=O)n(-c2ccccc2)n1C,n,n,n,n,n
COc1cccc(CNC(=O)Cn2nc(-c3ccc(Cl)cc3)ccc2=O)c1,n,77,55,n,n
Cc1nc(CS(=O)(=O)c2ccccc2)cc(Sc2ccc(Cl)cc2Cl)n1,n,50.3,n,n,n
O=C(OCn1nnc2ccccc2c1=O)c1cccs1,n,n,n,n,n
CN(C)CCCOC(=O)c1ccc(Br)cc1,n,n,n,n,n
SMILES,Measles CPE,CYP2C9 inhib,CYP2C19 inhib,CYP2C9 activ,CYP2C19 activ
CCOC(=O)c1ccccc1NC(=O)COC(=O)c1ccc(C)c(S(=O)(=O)N2CCOCC2)c1,n,61,n,n,n
CCN1CCN(c2ccc(NC(=O)CCc3c(C)nc4c(-c5ccccc5)c(C)nn4c3C)cc2)CC1,n,n,n,n,n
CN(C)c1ncc(S(=O)(=O)c2ccc(Cl)cc2)c(-c2ccc(Cl)cc2Cl)n1,n,n,81.1,n,n
O=C(OCCN1C(=O)c2ccccc2C1=O)c1cccc(OC(F)F)c1,n,n,90,n,n
CSc1ccccc1NC(=O)CSCc1ccc(Br)cc1,n,n,n,n,n
Cc1cc(Nc2cnc3ccccc3n2)n(-c2ccccc2)n1,n,72,69,n,n
CCOc1ccc(OCC)c(NC(=O)C2C3C=CC(O3)C2C(=O)NCc2ccco2)c1 (stereo not drawn),n,n,51,n,n
Cn1c(=O)c(=O)n(C)c2cc(S(=O)(=O)Nc3ccc(OC(F)(F)F)cc3)ccc21,n,91.4,82.3,n,n

# Screening data: PubChem BioAssay, several laboratories
